“And” between values parts separate entries of the source, which are not always exact repeats. Equal values may be shown once. Records with an inconclusive call do not appear. Where a structure was tested more than once in an assay, its records may differ in their call. The source made the active and inactive calls. Unless noted, the call rests on the fitted dose curve; in most records, active means well fitted curve in the direction sought with a large enough effect in the repeat runs; inconclusive means weak or mixed curves; inactive means no such curve, though single readings can be large; an effect the other way counts as inactive or inconclusive.
Columns and labels:
[1] = qHTS assay to identify small molecule agonists of the NFkB signaling pathway (AID 1159509; active means well fitted curve in the direction sought with a large enough effect in the signal ratio in the repeat runs, not every such curve was filed as active; the % refers to the signal ratio; further: series mostly up to about 61 µM)
Procedure, shortened: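 Agonist activity was read as beta-lactamase-driven FRET change (460 and 530 nm emission, 405 nm excitation) following 1.5 hr substrate loading at room temperature. Beforehand, ME-180 NFkB-bla reporter cells were treated with compounds for 5 hr at 37 C.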

[2] = qHTS assay to identify small molecule agonists of the NFkB signaling pathway - cell viability counter screen (AID 1159515; calls by dose curve; further: series mostly up to about 61 µM; nearly all actives have a fitted effect of over 55% in size)
Procedure, shortened: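 ME-180 NFkB-bla cells, 2,000/well; overnight attach; compound 5 hr, 37 C/5% CO2; LiveBLAzer substrate 1.5 hr RT; then CellTiter-Glo in same wells, 30 min RT, luminescence read.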

[3] = qHTS assay to identify small molecule agonists of the endoplasmic reticulum stress response signaling pathway (AID 1159516; active means well fitted activation curve with a large enough effect in the signal ratio in the repeat runs, not every such curve was filed as active; the % refers to the signal ratio)
Procedure, shortened: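 HeLa ESRE-bla reporter line; cpd 5 h, 37 C/5% CO2; LiveBLAzer B/G FRET substrate 2 h RT; ex 405, em 460/530 nm.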

[4] = qHTS assay to identify small molecule agonists of the endoplasmic reticulum stress response signaling pathway - cell viability counter screen (AID 1159517; calls by dose curve;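 further: HeLa cells carrying an ER stress response element beta-lactamase reporter; series mostly up to about 61 µM; nearly all actives have a fitted effect of over 50% in size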)
Procedure, shortened: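 In parallel with the ESRE reporter read, cytotoxicity was scored by CellTiter-Glo luminescence (30 min, room temperature) on HeLa ESRE-bla cells dosed for 5 hr.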

[5] = qHTS assay to identify small molecule antagonists of the retinoid-related orphan receptor gamma (ROR-gamma) signaling pathway - cell viability counter screen (AID 1159520); further: nearly all actives have a fitted effect of over 50% in size
Procedure, shortened: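 Tet-on ROR gamma CHO cells were given compounds for 2 hr, then doxycycline hyclate at 1 uM final, and incubated 16 hr at 37 C. Viability was measured as ATP content by CellTiter-Glo luminescence.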

[6] = target: Nuclear receptor ROR-gamma (Homo sapiens) (UniProt P51449); experiment: qHTS assay to identify small molecule antagonists of the retinoid-related orphan receptor gamma (ROR-gamma) signaling pathway (AID 1159521; further: nearly all actives have a fitted effect of over 50% in size; further: potency means the concentration at half of the fitted maximal effect)
Procedure, shortened: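 Screening format: cell-based luciferase reporter in CHO cells with doxycycline-inducible RORγ. Compound pre-exposure lasts 2 h, doxycycline is 1 uM final, induction runs 16 h at 37 C, and ONE-Glo luminescence is read.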

[7] = qHTS assay to identify small molecule agonists of the AP-1 signaling pathway - cell viability counter screen (AID 1159525; calls by dose curve; further: nearly all actives have a fitted effect of over 55% in size)
Procedure, shortened: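 Same-well cytotoxicity counter screen of the Tox21 10K library in ME-180 cells. The readout is ATP-dependent luminescence after 5 h compound treatment. Data are normalised to DMSO and tetra n-octyl ammonium bromide controls.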

[8] = qHTS assay to identify small molecule agonists of the AP-1 signaling pathway (AID 1159526; calls by dose curve; further: potency means the concentration at half of the fitted maximal effect)
[9] = qHTS assay to identify small molecule antagonists of the vitamin D receptor (VDR) signaling pathway - cell viability counter screen (AID 743225); further: nearly all actives have a fitted effect of over 50% in size
Procedure, shortened: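 In this counter screen, VDR-bla HEK 293T cells receive test compound plus 3 nM final calcitriol for 16 h at 37C. Room-temperature steps of 2 h with the beta-lactamase substrate, then 30 min with CellTiter-Glo, precede the luminescence read.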

[10] = qHTS assay to identify small molecule agonists of the vitamin D receptor (VDR) signaling pathway - cell viability counter screen (AID 743224)
Procedure, shortened: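 Cytotoxicity counter screen: VDR-bla cells, 16 h compound exposure at 37C, 5% CO2; CellTiter-Glo luminescence, 30 min RT, same wells as bla read.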

Measured: Potency

O=[N+]([O-])c1ccc(Cl)c(Cl)c1
not listed: [9] | [10]
inactive: all other assays above

CC[N+](=O)[O-]
not listed: [2] | [7] | [10]
inactive: all other assays above

O=P1(NCCCl)OCCCN1CCCl (stereo unspecified)
not listed: [2] | [10]
inactive: all other assays above

CCCCC(CC)C(=O)Cl (stereo unspecified)
not listed: [2]
inactive: all other assays above

N#Cc1ccccn1
not listed: [2]
inactive: all other assays above

Cc1cccc(N)c1
not listed: [2] | [7] | [9]
inactive: all other assays above

O=C(O)CCCc1ccc(N(CCCl)CCCl)cc1
inactive: [9] | [1] | [3] | [4] | [7] | [8]

Cc1cccc(N)c1C
not listed: [2] | [7] | [10]
inactive: all other assays above

C=CC#N
not listed: [2] | [10]
inactive: all other assays above

Nc1ccc([As](=O)(O)O)cc1
not listed: [2] | [10]
inactive: all other assays above

CN(C)CCC#N
not listed: [2] | [7]
inactive: all other assays above

O=[N+]([O-])c1cc([As](=O)(O)O)ccc1O
not listed: [2] | [7] | [9]
inactive: all other assays above

O=C(O)C1C(C(=O)O)C2(Cl)C(Cl)=C(Cl)C1(Cl)C2(Cl)Cl (stereo unspecified)
not listed: [2] | [10]
inactive: all other assays above

CNC(=O)O/N=C/C(C)(C)S(C)=O (stereo unspecified)
not listed: [2] | [7]
inactive: all other assays above

Cc1ccc(N=C=O)cc1N=C=O
not listed: [2] | [10]
inactive: all other assays above

CC12CC1(C)C(=O)N(c1cc(Cl)cc(Cl)c1)C2=O (stereo unspecified)
not listed: [2] | [7]
inactive: all other assays above

CC(=O)/C=C/c1ccccc1
not listed: [2]
inactive: all other assays above

O=C/C=C/c1ccccc1
not listed: [2] | [7] | [9]
inactive: all other assays above

CCOC(=O)CC(SP(=O)(OC)OC)C(=O)OCC (stereo unspecified)
not listed: [2]
inactive: all other assays above

Nc1ccc(N)cc1
not listed: [2]
inactive: all other assays above

CNC(=O)Oc1cccc2ccccc12
not listed: [2] | [9]
inactive: all other assays above

C[C@]12CC[C@H](O)CC1=CC[C@@H]1[C@@H]2CC[C@]2(C)C(=O)CC[C@@H]12
active: [6] 24.4 µM and 24.3 µM
inactive: [9] | [3] | [4] | [5] | [8]

O=C(O)c1cc(Oc2ccc(C(F)(F)F)cc2Cl)ccc1[N+](=O)[O-]
not listed: [2]
inactive: all other assays above

C=C(C)C(=O)OCC(CC)CCCC (stereo unspecified)
49.5 µM (active) and inactive: [6]
not listed: [2] | [10]
inactive: all other assays above

OCc1ccco1
inactive: [1] | [3] | [4] | [5] | [6] | [8]

Sc1ccccc1
49.7 µM (active) and inactive: [8]
not listed: [2] | [7]
inactive: all other assays above

CNC(=O)O/N=C/C(C)(C)SC
not listed: [2] | [7] | [10]
inactive: all other assays above

Cc1cc(O)ccc1Cl
not listed: [2] | [10]
inactive: all other assays above

CC(=O)C1CCOC1=O (stereo unspecified)
not listed: [2] | [7]
inactive: all other assays above

CCSC(=O)N1CCCCCC1
not listed: [2] | [7]
inactive: all other assays above

O=C(O)Cc1ccccc1
not listed: [2] | [7]
inactive: all other assays above

CNCC(O)c1ccc(O)cc1 (stereo unspecified)
not listed: [2]
inactive: all other assays above
